About 8,600 (12%) of roughly 69,000 compounds showed an effect of 50% or more. Many of the other results were omitted from the sample, so strong results are more common in it than they were.
What follows are compounds tested on Plasmodium berghei (assay: Screen against P. berghei liver stage (PbLuc), transformed with Luciferase, at 10uM). Details: tested at 10 uM.
Format: functional, HepG2

Compared with `CC(=O)c1cccc(NC(=O)Cn2cc(I)cn2)c1`, `NC(=O)c1ccc(NC(=O)Cn2cc(I)cn2)cc1` is higher in INHIBITION: -1.58% for the first, 40% for the second.

First: Cc1ccc(NC(=O)Cn2cc(I)cn2)cc1
Second: CC(C)c1ccc(NC(=O)Cn2cc(I)cn2)cc1
The INHIBITION of the first is lower: 23.2% for the first, 82.2% for the second.

First: Cc1ccc(NC(=O)Cn2cc(I)cn2)cc1C
Second: Cc1ccc(C)c(NC(=O)Cn2cc(I)cn2)c1
The INHIBITION of the first is higher: 66.5% for the first, 49.1% for the second.

First: CS(=O)(=O)NCc1cnc2n1CCN(Cc1ccoc1)CC2
Second: O=C(O)[C@]12CCCN(Cc3ccoc3)C[C@H]1CN(c1ncccn1)C2
The INHIBITION of the first is higher: 33% for the first, 7.24% for the second.

First: Cn1cc(C(=O)N[C@@H]2CN(Cc3cccnc3)[C@@H]3CCCO[C@@H]32)cn1
Second: O=C(c1cccnc1)N1CCCC(c2ccnc3nccn23)C1 (stereo not given)
The INHIBITION of the first is lower: 3.25% for the first, 9.3875% for the second.

Compared with `O=C(c1cnccn1)N1C[C@H]2CC[C@@H](C1)N(C(=O)CCc1ccsc1)C2`, `Cn1ccnc1C(=O)N1CCC2(CC1)CC(Oc1cccnc1)CO2` (stereo not given) is higher in INHIBITION: -69.6% for the first, 32.4% for the second.

Going from `O=C1CCC(C(=O)Nc2ccc(=O)n(Cc3ccc(Cl)c(Cl)c3)c2)N1` (stereo not given) to `CS(=O)(=O)N1CCCC(C(=O)Nc2cnn(Cc3ccc(F)cc3)c2)C1` (stereo not given), the INHIBITION rises from -20.5% to 30.8%.

Going from `Cc1nnc(CN(C)Cc2ccc(C(=O)Nc3sccc3C#N)cc2)o1` to `Cc1nnsc1CN(C)Cc1ccc(C(=O)Nc2sccc2C#N)cc1`, the INHIBITION rises from 15.9% to 55.4%.

First: CN(Cc1ccc(C(=O)Nc2sccc2C#N)cc1)Cc1ccno1
Second: CN1CCN(c2ccccc2NC(=O)NCCc2ccc(O)cc2)CC1
The INHIBITION of the first is lower: 15.9% for the first, 35.1% for the second.

First: COCCN1CCCC(Cc2ccc(N3CCOCC3)nn2)C1 (stereo not given)
Second: CC(=O)N1CCC(c2cncc(N3CCOCC3)n2)CC1
The INHIBITION of the first is lower: -0.902% for the first, 41.5% for the second.

Compared with `Cc1csc(CNC(=O)NC2CCCc3c2cnn3CCO)n1` (stereo not given), `Cc1ccsc1CNC(=O)NC1CCCc2c1cnn2CCO` (stereo not given) is lower in INHIBITION: 14% for the first, 13.4% for the second.

First: O=C(NCC1CCCCC1)NC1CCCc2c1cnn2CCO (stereo not given)
Second: O=C(NC1CCCCC1)NC1CCCc2c1cnn2CCO (stereo not given)
The INHIBITION of the first is higher: 55.1% for the first, -9.93% for the second.

Compared with `O=C(NCC(F)(F)F)NC1CCCc2c1cnn2CCO` (stereo not given), `Cc1ccc(CNC(=O)NC2CCCc3c2cnn3CCO)cn1` (stereo not given) is higher in INHIBITION: 37.1% for the first, 53.4% for the second.

First: O=C(NCCc1ccc(F)cc1)NC1CCCc2c1cnn2CCO (stereo not given)
Second: Cc1nc(CCNC(=O)NC2CCCc3c2cnn3CCO)cs1 (stereo not given)
The INHIBITION of the first is lower: 18.3% for the first, 26.9% for the second.

Going from `O=C(NCCC1=CCCCC1)NC1CCCc2c1cnn2CCO` (stereo not given) to `CCc1nc(C2CCCN(C(=O)c3cnn(CC)c3)C2)no1` (stereo not given), the INHIBITION falls from 62% to -8.69%.

First: CC1(C)Cc2nc(C(C)(C)C)ncc2C(NC(=O)CN)C1 (stereo not given)
Second: Cc1nc(C(C)(C)C)sc1C(=O)NCCn1ccnc1
The INHIBITION of the first is higher: 36.8% for the first, 30.9% for the second.

Compared with `CCn1ncc2c1C(COCC1CC1)N(Cc1nccs1)CC2` (stereo not given), `Cc1nccn1CCC1CCCCN1Cc1ccc(O)cc1Cl` (stereo not given) is lower in INHIBITION: 13.7% for the first, 1.37% for the second.

Compared with `COc1cccc(S(=O)(=O)CCNC2CCc3ncnn3C2)c1` (stereo not given), `Cc1nn(CCNS(=O)(=O)c2ccccc2)c(C)c1Cl` is higher in INHIBITION: 41.2% for the first, 48.3% for the second.

Going from `CN(C)C(=O)C1CCN(C2CCN(CC3CCC3)CC2)CC1` to `Cc1cnn(CC2CCCN2C(=O)CN(C)C2CC2)c1` (stereo not given), the INHIBITION rises from 26.5% to 29.7%.

Going from `CCn1cc(N)c(-c2nnc3n2CCC3)n1` to `CCc1nc(CSc2nnc(N)n2C2CC2)no1`, the INHIBITION rises from 24.8% to 42.1%.

Going from `Cc1ccc(C(=O)NS(C)(=O)=O)cc1-n1cccc1` to `Cc1ccc(C(=O)Nc2ccccc2N2CCCC2)n1C`, the INHIBITION rises from 5.23% to 21.2%.

Compared with `O=C(Nc1ccc2c(ccn2CCN2CCOCC2)c1)c1ccncc1`, `CC(C)(O)CN1CCN(C(=O)c2cccn2Cc2ccncc2)CC1` is higher in INHIBITION: -35.8% for the first, 19.2% for the second.

First: Cc1ccccc1Cc1nc(CSc2nnc(N)n2C)no1
Second: Cc1ccccc1Cc1nc(CSc2nnc(N)n2C2CC2)no1
The INHIBITION of the first is lower: 10.7% for the first, 67.8% for the second.

First: CCC(=O)N1CCC(Cc2ccccc2-c2ccncc2)(C(=O)NC)C1 (stereo not given)
Second: CC(C)NC(=O)N1CCC2(CC(=O)N(c3ccccc3)C2)C1 (stereo not given)
The INHIBITION of the first is lower: 6.32% for the first, 28.4% for the second.

Going from `O=C(O)c1ccn(-c2cccc(NC(=O)c3ccccc3Cl)c2)n1` to `O=C(O)c1ccn(-c2ccc(NC(=O)c3ccccc3Cl)cc2)n1`, the INHIBITION falls from 52.6% to 46.1%.

First: O=C(O)c1ccn(-c2ccccc2NC(=O)c2ccccc2Cl)n1
Second: CN1CCN(c2ccccc2NC(=O)NCCc2ccccc2)CC1
The INHIBITION of the first is lower: 4.1% for the first, 64.3% for the second.

Going from `CCCS(=O)(=O)N1C[C@@H]2COC[C@@H](Cc3nc(C)no3)[C@@H]2C1` to `CCS(=O)(=O)N1C[C@@H]2COC[C@@H](Cc3nc(C)no3)[C@@H]2C1`, the INHIBITION falls from 61.9% to 12.1%.

First: COc1cc(N2C[C@@H]3COC[C@@H](Cc4nnc(C)o4)[C@@H]3C2)ncn1
Second: COc1cc(N2C[C@@H]3COC[C@@H](Cc4nc(C)no4)[C@@H]3C2)ncn1
The INHIBITION of the first is lower: 50.3% for the first, 65.7% for the second.

First: Cc1noc(C[C@@H]2COC[C@H]3CN(S(C)(=O)=O)C[C@@H]23)n1
Second: Cc1noc(C[C@@H]2COC[C@H]3CN(S(=O)(=O)C4CC4)C[C@@H]23)n1
The INHIBITION of the first is higher: 26.5% for the first, 24.9% for the second.

Compared with `Cc1nnc(C[C@@H]2COC[C@H]3CN(C(=O)C4=CCCC4)C[C@@H]23)o1`, `Cc1noc(C[C@@H]2COC[C@H]3CN(C(=O)C4=CCCC4)C[C@@H]23)n1` is lower in INHIBITION: 36.4% for the first, 34.9% for the second.

Going from `Cc1nnc(C[C@@H]2COC[C@H]3CN(C(=O)c4ccco4)C[C@@H]23)o1` to `CN1CCN(c2ccc(Br)cc2NC(=O)c2ccco2)CC1`, the INHIBITION rises from 2.4% to 46.3%.

Going from `CCc1ccc(CN2Cc3nccn3CC(Cn3cncn3)C2)o1` (stereo not given) to `Cc1nccn1CCC1CCCCN1C(=O)c1ccc2[nH]nnc2c1` (stereo not given), the INHIBITION rises from -14.3% to -5.29%.

Going from `CCOc1ncccc1NC(=O)N1CCCN(C(=O)OC)CC1` to `COC(=O)c1cccc(C(=O)N2CCCCC2CCn2ccnc2C)c1` (stereo not given), the INHIBITION rises from -5.1% to 17.3%.

Compared with `COc1c(CNCCNC(=O)c2ccc(C)c(F)c2)c(C)nn1C`, `COc1cccc(CN(C)C(=O)NCc2c(C)cc(C)[nH]c2=O)c1` is higher in INHIBITION: 11.2% for the first, 22.3% for the second.

Going from `COCCn1ccc(NCc2cc3cc(F)ccc3o2)n1` to `Fc1ccc(F)c(CN2CCC(c3n[nH]c4ncccc34)CC2)c1`, the INHIBITION falls from 5.58% to -10.5%.

Compared with `COCC(=O)N1CCCC1c1cc(Nc2nnc(C)s2)nc(C)n1` (stereo not given), `CNc1cc(C(=O)N2CCCCC2CCn2ccnc2C)ccn1` (stereo not given) is higher in INHIBITION: 18.2% for the first, 64.5% for the second.

First: CN(C)[C@@H]1CN(C(=O)c2ccc3ccccc3n2)C[C@H]1O
Second: Cc1ncsc1CCC(=O)N(C)Cc1nc2ccccc2n1C
The INHIBITION of the first is higher: 14.7% for the first, 14.6% for the second.

Compared with `Fc1ccc(CN2CCC(c3n[nH]c4ncccc34)CC2)cc1F`, `Fc1cccc(Cl)c1CN1CCC(c2n[nH]c3ncccc23)CC1` is higher in INHIBITION: 3.45% for the first, 24.4% for the second.

First: c1cnc(N2CCC(c3n[nH]c4ncccc34)C2)nc1 (stereo not given)
Second: CC(C)Oc1cccc(CN2CCC(c3n[nH]c4ncccc34)CC2)c1
The INHIBITION of the first is lower: 15.9% for the first, 66.5% for the second.

Compared with `CC(C)Oc1ccc(CN2CCC(c3n[nH]c4ncccc34)CC2)cc1`, `CC(C)N1CCC2(C=C(C(=O)NC3CC3)c3ccccc32)CC1` is lower in INHIBITION: 70.1% for the first, -24.5% for the second.

First: CCN(Cc1cnn(C)c1)C[C@H]1CC[C@@H](Cc2ccc(C#N)cc2)O1
Second: Cc1ccc(CNC2CCc3[nH]c(=O)ccc3C2)cc1C (stereo not given)
The INHIBITION of the first is lower: 6.33% for the first, 40.1% for the second.

Going from `CC(C)c1cc(N(C)Cc2cc(C3CC3)on2)n2nccc2n1` to `Cc1nn(CC(=O)N(C)Cc2nncn2C(C)C)c(=O)c2ccccc12`, the INHIBITION falls from 32.5% to -7.27%.

Going from `CCOC(=O)N1[C@@H](c2ccco2)[C@@H](C(=O)NC)C[C@]12CCCCNC2=O` to `CN1CCN(c2ccccc2NC(=O)c2ccco2)CC1`, the INHIBITION rises from 42.7% to 50.4%.

First: Cc1nc(C)c(C(=O)NCCn2nc3ccccn3c2=O)s1
Second: CCc1nc(C)c(C(=O)NCCn2nc3ccccn3c2=O)s1
The INHIBITION of the first is higher: 4.283% for the first, -11% for the second.

Compared with `CCCc1nc(C)c(C(=O)NCCn2nc3ccccn3c2=O)s1`, `CCCc1nc(C)c(C(=O)NCCn2ccnc2)s1` is lower in INHIBITION: 52.8% for the first, 51% for the second.

First: Cc1nc(C(C)C)sc1C(=O)NCCn1ccnc1
Second: Cc1nccn1CCC1CCCCN1C(=O)c1ccc(N(C)C)cc1 (stereo not given)
The INHIBITION of the first is lower: 29.8% for the first, 66.9% for the second.

First: CCN1CCC2(CCN(c3ncccn3)CC2)C1=O
Second: CC(C)N1CCC2(CC1)C(=O)N(CCN(C)C)c1ccccc12
The INHIBITION of the first is lower: -12.2% for the first, 49.4% for the second.

First: Cc1ccc(CN2C[C@@H]3CCCO[C@@H]3[C@H](NS(C)(=O)=O)C2)o1
Second: Cc1ccc(OCC(C)NS(=O)(=O)Cc2ccon2)cc1 (stereo not given)
The INHIBITION of the first is lower: 46.6% for the first, 48.5% for the second.

Going from `O=C(NCc1cncc2c1CCN(Cc1cccs1)C2)C1CC1` to `CN1CCN(c2ccccc2NC(=O)NCC[S+](C)[O-])CC1` (stereo not given), the INHIBITION rises from 9.67% to 39.3%.

Going from `CN(Cc1ccsc1)C(=O)COC(=O)c1cc(Cl)c[nH]1` to `CC(CCc1ccc(F)c(F)c1)NS(=O)(=O)Cc1ccon1` (stereo not given), the INHIBITION rises from 14.8% to 53.5%.

Compared with `CCCN1CCC(NC(=O)c2ccnc(SCC)c2)CC1`, `Cc1nccn1CCC1CCCCN1C(=O)c1ccc2nonc2c1` (stereo not given) is lower in INHIBITION: 49.7% for the first, -17.5% for the second.

Going from `Cc1cnc(C)c(N2CC[C@H](N3CCOCC3)[C@H](CCCO)C2)n1` to `Cc1cnn(C2CCCN(C(=O)c3ccc(-n4cnnn4)cc3)C2)c1` (stereo not given), the INHIBITION rises from -12.4% to 47.4%.

`CC(C)CC(CO)NS(=O)(=O)Cc1ccon1` (stereo not given) gave an INHIBITION of 23.8%.

— ChEMBL document CHEMBL4513216, “Probing the Open Global Health Chemical Diversity Library for Multistage-Active Starting Points for Next-Generation Antimalarials” (ACS Infect Dis, 2020)
